Compound activity: PubChem, National Center for Advancing Translational Sciences (NCATS)
A selection: hits, their analogues and other compounds. The true share with any hit is near 3.6%.
NPSR antag: qHTS Assay for Antagonists of the Neuropeptide S Receptor: cAMP Signal Transduction; CHO-NPSR cells, cAMP TR-FRET, antagonist mode; Potency, µM (titrated, usually from 38.3 µM), for the others: at the top dose activity change, negative = inhibition, most hits filed as inhibitors; 220,000 compounds, 1% hits; note: % is set by controls: 0 for no effect and ±100 for the full control effect; nearly all actives have a fitted effect of over 50% in size
Target sequence (Q6W5P4 whole entry, looked up): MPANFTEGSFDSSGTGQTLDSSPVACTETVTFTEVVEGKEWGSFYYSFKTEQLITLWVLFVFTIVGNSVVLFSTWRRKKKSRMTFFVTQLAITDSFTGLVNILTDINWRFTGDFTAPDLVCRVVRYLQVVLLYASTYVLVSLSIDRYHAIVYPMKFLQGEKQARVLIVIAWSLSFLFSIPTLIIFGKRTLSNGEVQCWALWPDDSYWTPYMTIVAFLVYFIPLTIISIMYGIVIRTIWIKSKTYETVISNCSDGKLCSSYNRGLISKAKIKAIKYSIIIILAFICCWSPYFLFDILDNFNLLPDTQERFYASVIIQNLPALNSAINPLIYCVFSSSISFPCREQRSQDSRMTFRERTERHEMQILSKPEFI
GCN5L2 inh: qHTS Assay for Inhibitors of GCN5L2. Histone acetyltransferase KAT2A (Homo sapiens), Q92830. GCN5L2 HAT assay, ThioGlo1 CoA-SH fluorescence. Potency, µM (titrated, usually from 58.9 µM), without a hit: at the highest dose activity change, negative = inhibition, actives largely listed as inhibitors. 390,000 compounds, 0.21% hits. AID 504327, 2011; note: % is set by controls: 0 for no effect and ±100 for the full control effect
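Enzyme at 20nM final was mixed with library compounds for 15 min at room temperature. Peptide H3(1-25) at 75uM, acetyl-CoA at 70uM and ThioGlo1 at 50uM were then added. Plates were read immediately and after 20 min (Ex340nm/Em540nm).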
Sfp inh: qHTS Assay for Inhibitors of Bacillus subtilis Sfp phosphopantetheinyl transferase (PPTase); Potency, µM, for inactives: largest response in the series, negative = inhibition, hits mostly inhibitors; 310,000 compounds, 3.5% hits; Biochemical Sfp PPTase activity, qHTS; 4'-phosphopantetheinyl transferase ffp (Bacillus subtilis), Q9F4F7;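 note: the enzyme is Sfp with the accession as filed and its product quenches rhodamine fluorescence; 0% = enzyme reaction without inhibitor and -100% = no enzyme wells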
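Fluorescence-quenching assay: 15 nM Sfp-PPTase preincubated 15 min at room temperature with compound, then 5 uM rhodamine-CoA and 12.5 uM BHQ-2-labelled YbbR peptide added. Fluorescence (ex 525/em 598 nm) read at start and after 30 min; difference gives rate.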
Epigenetic derep: Quantitative High-Throughput Screen for Regulators of Epigenetic Control; murine LDR cells, GFP reporter derepression, 30 h; AID 1865, 2009; Potency, µM (titrated, usually from 53.9 µM), without a hit: at the top dose GFP activation, usual class: activators; 280,000 compounds, 0.2% hits; note: % of control where 0% means no effect; nearly all actives have a fitted effect of over 60% in size
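Reporter derepression read as number of fluorescent GFP-positive objects, 20-120 um in size, counted by laser-scanning cytometer. Mouse LDR line with an epigenetically silenced CMV-GFP locus; compound incubation 30 h, 37 C.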
JMJD2E inh: qHTS Assay for Inhibitors of Human Jumonji Domain Containing 2E (JMJD2E) | Lysine-specific demethylase 4E (Homo sapiens), B2RXH2 | JMJD2E catalytic domain, FDH-coupled NADH fluorescence (FDH is formaldehyde dehydrogenase) | Potency, µM (top dose mostly 57.1 µM), without a hit: top-dose activity change, negative = inhibition, hits mostly inhibitors | 230,000 compounds, 1.6% hits | AID 2147, 2009; active = well fitted inhibition curve with a large enough effect, not every such curve was filed as active; inconclusive = small, poorly fitted or top-dose-only effect, or another doubt; inactive = no such curve, though single readings can be large or run the other way;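 note: 0% = wells with enzyme and -100% = buffer wells without enzyme; nearly all actives have a fitted effect of over 50% in size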
Target sequence (B2RXH2 1-337 limits assumed): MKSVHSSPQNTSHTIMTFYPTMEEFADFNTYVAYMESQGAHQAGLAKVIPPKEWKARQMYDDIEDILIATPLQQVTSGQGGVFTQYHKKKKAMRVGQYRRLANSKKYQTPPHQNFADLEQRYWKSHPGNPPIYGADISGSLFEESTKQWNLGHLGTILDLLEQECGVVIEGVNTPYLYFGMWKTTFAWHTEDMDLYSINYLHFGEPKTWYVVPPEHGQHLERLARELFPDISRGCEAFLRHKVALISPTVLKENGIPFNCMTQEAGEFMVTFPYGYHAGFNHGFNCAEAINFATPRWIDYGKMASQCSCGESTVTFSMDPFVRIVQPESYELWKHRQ
IMPase Li cell: qHTS Assay for Identifying the Cell-Membrane Permeable IMPase Inhibitors: Potentiation with Lithium | Potency, µM (highest dose often 59.4 µM), for the others: top-dose activity, negative = IMPase inhibition, most hits filed as inhibitors | CHO-M1 cells, IP1 TR-FRET (IP-One), carbachol + lithium | 210,000 compounds, 0.35% hits;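 note: IP1 builds up when IMPase is blocked and the TR-FRET signal falls; plate controls were basal vehicle for no effect and high inhibitor control for full effect; nearly all actives have a fitted effect of over 50% in size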
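Test compounds were applied to CHO-M1 cells previously cultured for 16–30 h at 2000 per well. A small lithium amount accompanied them; after 30 min at 37C, IP1 was quantified by TR-FRET.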
Active calls of the source: *; ? = inconclusive; . = not tested or not shown; ! = repeats disagree; [ ] = another dose, or the depositor's remark. Unless noted, calls come from the whole dose curve; as a rule, active = well fitted curve in the direction sought with a large enough effect; inconclusive = small, poorly fitted or top-dose-only effect, or another doubt; inactive = no such curve, though single readings can be large; an effect the other way counts as inactive or inconclusive. Potency is the fitted concentration of half-maximal effect.

SMILES | NPSR antag | GCN5L2 inh | Sfp inh | Epigenetic derep | JMJD2E inh | IMPase Li cell
COC(=O)c1sc2nc(-c3ccccc3)nc(N3CCN(C)CC3)c2c1C | 13%[46.1 µM] | -9% | 50µM* | -1% | ? | 42%[38.3 µM]
O=C(Nc1cccc(S(=O)(=O)NC2=NCCCCC2)c1)c1cc(-c2ccco2)nc2ccccc12 | 7% | ? | 5µM* | 3% | ? | .
N#CC1=C2N=C(N)c3ccccc3N2C2=C(C(=O)CCC2)C1c1ccccc1F (stereo unspecified) | -15% | -9% | 5% | 3% | -5% | .
CC(=O)Nc1ccc(NC(=O)CCc2ccc(C)o2)cc1 | . | 2% | 7% | . | . | .
O=[N+]([O-])c1ccc(C2Nc3cccc4cccc(c34)N2)cc1 | -15% | -6% | 22µM* | -1% | -14% | 5%
NCCC[C@@H](CC(=O)N[C@@H]1CCNC[C@H]1C(=O)N[C@H](CC(=O)N[C@@H](CCC(=O)O)CC(=O)O)Cc1c[nH]c2ccccc12)NC(=O)C[C@H](Cc1c[nH]c2ccccc12)NC(=O)[C@@H]1CNCC[C@H]1N | . | . | -17% | 0% | ? | 5%
CCNc1ncc2nc(-c3ccc(OC)cc3)c(=O)n(CCc3ccccc3)c2n1 | . | 2% | 29% | . | . | 11µM*
COc1cccc(/C=N/Nc2nn3cnnc3c3ccccc23)c1O | -10%[46.1 µM] | -15% | 15% | -1% | 18µM* | 24%[38.3 µM]
COc1ccccc1NS(=O)(=O)c1cc(NC(=O)c2cc[n+]([O-])cc2)ccc1N1CCCC1 | -20% | -23% | 11µM* | 0% | ? | 4%
CC(C)[C@@H](CC(=O)N[C@@H]1CCCC[C@H]1C(=O)N[C@H](CC(=O)N[C@@H](CCC(=O)O)CC(=O)O)Cc1ccccc1)NC(=O)C[C@H](Cc1ccccc1)NC(=O)[C@@H]1CNCC[C@H]1N | . | . | -25% | 0% | -5% | 4%
Fc1ccc(C2=NN(c3ccccc3)C(c3ccco3)C2)cc1 (stereo unspecified) | 26% | -3% | -2% | -1% | ? | -27%
CC1CCc2c(sc(/N=C/c3cccnc3)c2C(N)=O)C1 (stereo unspecified) | 2% | -3% | 50µM* | -6% | ? | .
COc1ccc(-c2ncc(CN3CCC(CO)(Cc4cccc(OC)c4)CC3)cn2)cc1 | 35% | -10% | 14% | -1% | ? | .
C/C(=N\NC(=S)NC(C)C)c1ccc2c(c1)OCCO2 | -22% | -3% | -7% | 7% | -7% | 3%
CN1C(=O)/C(=C2\SC(=S)N(CC3CCCO3)C2=O)c2ccccc21 (stereo unspecified) | 3%[46.1 µM] | 0% | 19% | 1% | 6% | -10%[38.3 µM]
O=C(N/N=C1/C[C@@H](O)[C@@H](O)[C@@H]2[C@@H]3C(=O)N(c4cccc(Oc5ccccc5)c4)C(=O)[C@H]3CC[C@H]12)OCc1ccccc1 | . | . | 11% | 1%[10.1 µM] | . | .
N[C@H](C(=O)O)c1ccc(C(=O)O)cc1 | . | -14% | 45µM*! | 0% | ? | -9%
O=C1C2CCCN2C(c2ccccc2)N1c1cccc(Cl)c1 (stereo unspecified) | -7%[46.1 µM] | -4% | 0% | 1% | 7% | 5%[38.3 µM]
Cc1ccc(NC(=S)NCCc2ccccc2)nc1 | -30% | -5% | -9% | -1% | -21% | 11%
Cc1ccc2cccc(NC(=O)C(C)(C)Oc3ccc(Br)cc3)c2n1 | . | -4% | . | 0% | . | .
CCCCN1CC(c2nc3ccccc3n2CCCCOc2c(C)cccc2C)CC1=O (stereo unspecified) | . | 0% | . | ? | . | .
CCOC(=O)c1cn(-c2nc(-c3ccc(Cl)c(Cl)c3)cs2)c2c(F)c(N3CCOCC3)c(F)cc2c1=O | -4%[46.1 µM] | 2.5µM* | -2% | 1% | 10% | 6%[38.3 µM]
O=C(O)CCc1ccc(-c2ccc(Cl)cc2)n1Cc1ccco1 | -21%[46.1 µM] | -10% | -14% | 2% | ? | 13%[38.3 µM]
N#CC1=C(N)NC(SCC(=O)O)=C(C#N)C12CCCC2 | -15%[7.67 µM] | -14% | 56µM* | 3% | ? | -15%[38.3 µM]
COC(=O)c1cc(Br)c(=O)n(-c2cc(C)on2)c1 | 15%[46.1 µM] | -3% | 6% | 1% | 3% | 10µM*
SMILES | NPSR antag | GCN5L2 inh | Sfp inh | Epigenetic derep | JMJD2E inh | IMPase Li cell
COc1ccc(-n2cc(-c3ccc(Cl)cc3)[nH]c2=S)cc1 | 12% | 0% | 2% | 3% | -27% | .
COc1cc2c3nnc(-c4ccc(F)cc4)c-3cn(Cc3cccc(F)c3)c2cc1OC | 1% | -5% | 45µM* | 7.1µM* | ? | -14%
C(=N\Nc1ccc(-n2ccnc2)nn1)/c1ccccc1 | 6%[46.1 µM] | -4% | 89µM* | 2% | -6% | 10%[38.3 µM]
CCOC(=O)c1c(N)n(-c2ccc(CC)cc2)c2nc3ccccc3nc12 | . | -19% | . | 3% | . | .
C[n+]1cccc2ccc3c(c21)OC(N)=C(C#N)C3c1ccccc1 (stereo unspecified) | -2% | 0% | -16% | 7% | 16µM* | .
O=C(CCC(=O)N1CCN(c2ccc(O)cc2)CC1)c1cccs1 | 3% | -11% | 25µM* | 0% | ? | .
COC(=O)c1ccccc1NC(=O)C1=C(C)C(=O)OC12CCCCCC2 | . | -7% | . | 0% | . | .
COc1ccc(CN2CCC(N3CC(C)OC(C)C3)CC2)c(OC)c1OC (stereo unspecified) | . | -1% | 56µM* | . | . | .
CC(=O)OCCCNc1cc(Sc2ccc(Cl)cc2)c2nonc2c1[N+](=O)[O-] | ? | 7% | 50µM* | 0% | -7% | 28%
Nc1c(S(=O)(=O)O)cc(Nc2ccc(Cl)cc2)c2c1C(=O)c1ccccc1C2=O | . | 28µM* | 16µM* | . | . | .
O=C(O)c1ccc(NS(=O)(=O)c2cccc3ccccc23)cc1 | . | . | . | -8% | . | .
NC(=O)NNc1ncc(C(F)(F)F)cc1Cl | 8% | 5% | 50µM* | 0% | 3% | -11%
O=C(c1ccco1)[C@@H]1[C@@H]2C(=O)N(c3ccc(F)cc3)C(=O)[C@@H]2C2c3ccccc3C=CN21 (stereo partly specified) | -10%[46.1 µM] | -3% | -29% | 1% | -29% | -10%[38.3 µM]
COc1cccc(CNc2ccc(F)c(Cl)c2)c1O | 10µM* | -1% | 18% | 0% | ? | 22%[38.3 µM]
O=C(CNC(=O)c1ccccc1Br)N/N=C/c1cc(Br)ccc1O | -21% | -7% | 18% | 1% | ? | -14%
